Shown are actives, neighbours in structure and some others; about 3% of the full set was active somewhere.
ROMK mod: modulates human ROMK potassium channel activity | P48048 | B-score at 10 µM | 130,000 compounds, 2% hits | AID 1918 | Tet-inducible ROMK, thallium flux fluorescence; actives lie on both sides;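 active means signal ratio slope over the read window, or its plate-corrected B-score, at least 3 SD from the plate mean, either direction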;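 further: B-score of the F/F0 ratio slope over 7 to 12 s after thallium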
Target sequence (P48048 whole entry, looked up): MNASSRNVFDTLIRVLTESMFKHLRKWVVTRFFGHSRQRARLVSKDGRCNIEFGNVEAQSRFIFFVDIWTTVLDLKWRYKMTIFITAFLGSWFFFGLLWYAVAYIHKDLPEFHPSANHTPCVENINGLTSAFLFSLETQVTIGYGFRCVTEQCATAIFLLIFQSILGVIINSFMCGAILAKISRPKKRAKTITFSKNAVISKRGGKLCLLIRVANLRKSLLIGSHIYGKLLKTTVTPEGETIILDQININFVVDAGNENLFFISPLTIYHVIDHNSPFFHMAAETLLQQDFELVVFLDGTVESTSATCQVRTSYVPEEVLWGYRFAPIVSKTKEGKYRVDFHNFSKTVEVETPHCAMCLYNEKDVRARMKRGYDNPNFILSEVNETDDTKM
SDO1 yeast rescue: restores growth of sdo1-depleted yeast; S. cerevisiae sdo1-depleted JHY4D growth rescue, OD600 30 h; active compounds read high; pdr5 snq2 efflux-pump mutant strain; z-score at 10 µM; 140,000 compounds, 0.21% hits; AID 817;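 active means z-score above 3 at both the 24 hr and the 30 hr optical density reads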;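 further: z-score against mean and SD of all compound wells on the same plate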
Measles CPE: protection of cells from measles virus. Measles virus-infected cells, CPE protection, absorbance. protection (pct of control), % at 4 µM. 140,000 compounds, 1.5% hits. AID 841; in the data active means protection mostly above about 24%, no sharp cut-off; inactive means mostly below about 26%
Insulin prom inh: TRM-6 insulin promoter activity inhibition | TRM-6 cells (human fetal islet line), insulin promoter-eGFP reporter, imaging; reporter expression induced with tamoxifen | inhibition, % at 2 µM | 130,000 compounds, 0.9% hits;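 active means inhibition above the mean plus 3 SD, with well images judged a real hit on visual review, cut at about 60% in these data, passing the limit was not always enough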
The depositor's hits bear a star; i = inactive; · = no result shown; ! = not confirmed by another sample.

SMILES	ROMK mod	SDO1 yeast rescue	Measles CPE	Insulin prom inh
Cc1nn(-c2ccccc2)c2c1C(c1ccc3c(c1)OCO3)SCC(=O)N2 (stereo unspecified)	-0.16	-0.19	4	79*
CC1CC(NC(=O)C2C3CCC(O3)C2C(=O)O)CC(C)(C)C1 (stereo unspecified)	·	0.4	38	13
Cc1cc(OCc2ccc([N+](=O)[O-])cc2)c2c3c(c(=O)oc2c1)CCCC3	·	-0.05	46*	8
CN1CCC(O)(c2ccc(Cl)cc2)C(C(=O)c2ccc(Cl)cc2)C1 (stereo unspecified)	-0.84	·	·	-43
Fc1ccc(C(OCCN2CCCC2)c2ccc(F)cc2)cc1	-0.94	0.08	4	3
O=c1[nH]c2ccccc2o1	-1.5	0.81	45*	-27
OC(c1ccc(F)cc1)C(c1ccccc1)N1CCOCC1 (stereo unspecified)	0.11	0.01	39*	-11
O=C1CCN(C(=O)C(Cl)Cl)N1	1.2	·	·	7
COc1ccc(C2C(C#N)=C(N)Oc3c2c(=O)oc2ccccc32)cc1Cn1cc([N+](=O)[O-])cn1 (stereo unspecified)	0.64	0.96	24*	·
CC(C)N1CC=C(c2c[nH]c3ccccc23)CC1	-0.72	1.1	36*	·
CCOC(=O)C1(c2ccccc2)CCN(CC(=O)Nc2cccc3ccccc23)CC1	-1.8	-1.2	8	10
O=C(Nc1cccc2ccccc12)c1nn(C23CC4CC(CC(C4)C2)C3)cc1Br	·	-0.72	38*	10
Cc1cc2c(C(C)C)c(O)c(O)c(C=O)c2c(O)c1-c1c(C)cc2c(C(C)C)c(O)c(O)c(C=O)c2c1O	·	0.51	4	62*!
Cn1c(=O)c2c(nc(N/N=C/c3c(O)n(-c4ccccc4)c(=S)[nH]c3=O)n2C)n(C)c1=O	0.52	0.95	7	-29
c1ccc2c(CNC3CCCCCC3)c[nH]c2c1	-0.94	1.6	10	4
CC(=O)NC1CC2CCCC(C1)N2 (stereo unspecified)	0.0079	0.41	28	·
C(=NC12CN3CN(CN(C3)C1)C2)c1cccs1	·	0.88	55*	3
N=Cc1c(O)n(-c2cccc(Cl)c2)c(=O)[nH]c1=O	·	0.53	6	-33
O=c1[nH]c2ccccc2c(=O)n1-c1cccc(Cl)c1	0.74	1.4	14	82*
O=c1[nH]c(=O)n(CCC2=CCCCC2)c(O)c1C=NCCN1CCNCC1	0.87	-0.98	35*	24
N#Cc1c(/N=C/c2ccc(O)cc2O)sc2c1C1CCN2CC1	0.43	-0.35	7	8
O=c1c2cc(Br)ccc2[nH]c(=S)n1-c1ccccc1	0.39	·	·	73*
COc1ccc(CN2CCCCC2c2cccnc2)cc1C (stereo unspecified)	·	0.12	38*	·
Cc1cccc(OCC(=O)N2CCN(Cc3ccncc3)CC2)c1	-0.3	0.66	43*	30
C(CCc1nn[nH]n1)CCc1nn[nH]n1	-0.038	-0.18	4	25
SMILES	ROMK mod	SDO1 yeast rescue	Measles CPE	Insulin prom inh
CN1/C(=C\C=C2C(=O)NC(=S)NC2=O)C(C)(C)c2ccccc21	-3.6*	·	·	·
Cc1nc2cc(C(=O)N3CCC4(CC3)OCCO4)ccc2n1-c1ccc(Br)cc1	-2.4*	1.9	16	33
C=CCn1c(O)c(C(C)=NCCc2ccccc2)c(=O)[nH]c1=O	·	-0.47	24*	0
CCC(CC)N1CCN(C(=O)Cc2ccccc2)CC1	·	0.83	43*	17
C[C@H]1O[C@@H](O[C@H]2[C@@H](O)C[C@H](O[C@H]3[C@@H](O)C[C@H](O[C@H]4CC[C@@]5(C)[C@H](CC[C@@H]6[C@@H]5CC[C@]5(C)[C@@H](C7=CC(=O)OC7)CC[C@]65O)C4)O[C@@H]3C)O[C@@H]2C)C[C@H](O)[C@@H]1O	·	-0.32	0	100*
C=CCn1c(O)c(C(CC)=NCCc2ccccc2)c(=O)[nH]c1=O	0.017	-1.1	7	i
CC(Cc1ccccc1)NC(=O)/C=C/C(=O)O (stereo unspecified)	0.56	·	·	78*
O=[N+]([O-])NC1=NCN(Cc2ccco2)CN1Cc1ccco1	-0.11	1.5	13	-23
COc1cc(C2SCC(=O)Nc3c2c(C)nn3-c2ccccc2)cc(OC)c1OC (stereo unspecified)	1.1	-0.56	22	·
CN1CCc2c(C#N)c(Cl)nc(Cl)c2C1	0.73	1.8	11	·
CN(C)C1(CNC(=O)c2ccc(Cl)c(S(=O)(=O)NCc3ccco3)c2)CCCCC1	-0.62	0.98	23	-46
CC1(C)CN2C(c3ccc(Cl)cc3)N2C1 (stereo unspecified)	1.2	1.6	7	-19
COc1ccc(-n2c(C)nc3cc(C(=O)N4CCC5(CC4)OCCO5)ccc32)cc1	-0.57	0.18	16	·
CC(=O)OC1(c2ccccc2)CC(C(C)(C)C)CN(C(C)(C)C)C1 (stereo unspecified)	-0.22	-0.06	10	15
CC(=NCCCN1CCOCC1)c1c(O)[nH]c(=O)[nH]c1=O	0.56	0.91	8	0
Cc1nc2ccccc2c(=O)n1-c1ccc(F)cc1	-0.11	0.3	31*	30
CCN1CCN(Cc2cc(C(C)(C)C)c(O)c(C(C)(C)C)c2)CC1	-0.68	0.08	60*	·
O=C(O)Cn1cc(C(=O)c2ccccc2)c2ccccc21	·	2.8	40*	-15
CN(C)P(=O)(CCl)Nc1ccccc1 (stereo unspecified)	·	-0.17	6	·
C[C@@H]1O[C@@H](O[C@H]2C[C@@H](O)[C@]3(CO)[C@H]4[C@H](O)C[C@]5(C)[C@@H](C6=CC(=O)OC6)CC[C@]5(O)[C@@H]4CC[C@]3(O)C2)[C@H](O)[C@H](O)[C@H]1O	·	0.01	-1	-355
Fc1ccc(C(OCCN2CCCC2)c2ccc(Br)cc2)cc1 (stereo unspecified)	·	0.24	54*	3
Clc1ccc2c(c1)C(c1ccccc1Cl)=NCc1nnc(N3CCN(CCOc4ccccc4)CC3)n1-2	-1.5	-1.7	28*	-28
CC(=O)C1=C(C)OC(N)=C(C(=O)OC(C)C)C12C(=O)Nc1ccccc12 (stereo unspecified)	0.47	0.86	3	100*
CC(C(=O)c1c[nH]c2ccccc12)N1CCOCC1 (stereo unspecified)	0.59	·	·	·
COc1cccc(CN2CCCCC2c2cccnc2)c1 (stereo unspecified)	·	-0.12	12	·
SMILES	ROMK mod	SDO1 yeast rescue	Measles CPE	Insulin prom inh
Cc1cc(C=O)c(C)n1C1CCCCC1	-0.53	-0.01	4	69*
O=S(=O)(c1ccccc1)N1CN2CCN(C2)C1	-0.013	-0.01	11	86*
Cc1nc2ccccc2c(=O)n1-c1ccncc1	-0.001	·	·	·
O=C(c1ccc(N2CCCCCC2)c([N+](=O)[O-])c1)N1CCC2(CC1)OCCO2	-0.5	·	·	·
O=C1NC(=O)C2=Cc3ccc(O)cc3OC2(O)N1 (stereo unspecified)	·	·	·	50
CC(=O)NC1CC2CCC(C1)N2 (stereo unspecified)	0.4	-0.37	5	79*
CN(C)C(=S)SSC(=S)N(C)C	-0.47	·	·	100*
O=C(Nc1cccc(Cl)c1)c1c(O)c2c(n(Cc3ccccc3)c1=O)CCCC2	0.014	-0.13	1	33
CCC1(CC)C(=O)NC(=Nc2cccc(C(F)(F)F)c2)NC1=O	·	-0.1	15	3

Compound activity: PubChem BioAssay, several laboratories
